Laboratory results reported in PubChem BioAssay (NCI).
The panel holds about 79,000 compounds, 15% with a hit somewhere; the sample as a whole holds those more often. A number with no mark means an inactive call. Activity calls are given as the source filed them. Rule as the data show it: active = growth inhibition above about 70%; inactive = the rest.

Legend:
[1] = NCI Yeast Anticancer Drug Screen. Data for the rad50 strain (AID 155);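 also: 0% = growth of vehicle-only cultures of the same strain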; conditions: S. cerevisiae rad50 strain growth inhibition; at 50.0 µM; hits give high values
How it was run: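 A DNA repair-deficient yeast mutant serves as the test organism; compound-induced growth inhibition is calculated against vehicle-treated cells.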

[2] = NCI Yeast Anticancer Drug Screen. Data for the mec2-1 strain (AID 157); conditions: S. cerevisiae mec2-1 strain, at 50.0 µM, hits give high values
How it was run: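 Mutant yeast (mec2-1) grown with compound; growth inhibition relative to vehicle control reported.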

[3] = NCI Yeast Anticancer Drug Screen. Data for the sgs1 mgt1 strain (AID 161);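 also: 0% = growth of cultures given vehicle only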; conditions: S. cerevisiae sgs1 mgt1 strain, at 50.0 µM, hits give high values
How it was run: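 This yeast growth screen uses a strain with defined DNA-repair lesions; compound-treated growth is compared with vehicle-treated growth.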

[4] = NCI Yeast Anticancer Drug Screen. Data for the cln2 rad14 strain (AID 165);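 also: 0% = growth equal to vehicle treated cultures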; conditions: S. cerevisiae cln2 rad14 strain, at 50.0 µM, hits give high values
How it was run: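 Readout is yeast growth inhibition versus vehicle-treated controls, using a strain with cln2 and rad14 alterations exposed to compound.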

[5] = NCI Yeast Anticancer Drug Screen. Data for the bub3 strain (AID 167); conditions: S. cerevisiae bub3 mutant strain, at 50.0 µM, hits give high values
How it was run: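 Inhibition values come from growth of compound-treated mutant yeast normalised to vehicle-treated controls.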

[6] = NCI Yeast Anticancer Drug Screen. Data for the mlh1 rad18 strain (AID 175); conditions: S. cerevisiae mlh1 rad18 strain growth inhibition; at 50.0 µM; hits give high values
How it was run: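 Genetically defined yeast (DNA repair-deficient) exposed to compounds; growth inhibition determined relative to vehicle.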

| Structure (SMILES) | growth inhibition [1] | growth inhibition [2] | growth inhibition [3] | growth inhibition [4] | growth inhibition [5] | growth inhibition [6] |
| --- | --- | --- | --- | --- | --- | --- |
| COc1cccc(C(=O)CCN(C)C)c1 | 33.4% | 0.35% | -2.8% | 12.1% | 18.1% | 28.1% |
| O=C(n1[nH]c(=O)n(-c2ccc([N+](=O)[O-])cc2)c1=O)C(Cl)(Cl)Cl | 7.9% | -15.3% | 22.5% | 7.6% | 12.7% | -28.9% |
| Cc1ccc(C)c(NS(=O)(=O)c2ccc(Cl)c([N+](=O)[O-])c2)c1 | 97.1% (active) | 98.2% (active) | 97.8% (active) | 96.8% (active) | 97.9% (active) | 98% (active) |
| Cc1ccc(C(c2ccccc2)C(CC(=O)O)CC(=O)O)cc1 (stereo not given) | 1.2% | 20% | 15% | 6.45% | 5.2% | 15.9% |
| NC(Cc1ccc(OC(c2ccccc2)c2ccccc2)cc1)C(=O)O (stereo not given) | 6.45% | 4.9% | 0.75% | -10.7% | -13.6% | 28.8% |
| FC(F)(F)c1cccc(CSCc2c(CSCc3cccc(C(F)(F)F)c3)c(CSCc3cccc(C(F)(F)F)c3)c(CSCc3cccc(C(F)(F)F)c3)c(CSCc3cccc(C(F)(F)F)c3)c2CSCc2cccc(C(F)(F)F)c2)c1 | -12.7% | -2.5% | -6.35% | 12.2% | -7.65% | 7.45% |
| [Cl-].[Dy+3].[O-]/N=C(\c1ccccc1)c1ccccn1.[O-]/N=C(\c1ccccc1)c1ccccn1.[O-]/N=C(\c1ccccc1)c1ccccn1 | 27.4% | 13.3% | 20.2% | 12.2% | 19.4% | 25.1% |
| c1ccc(P(=Nc2cccc(N=P(c3ccccc3)(c3ccccc3)c3ccccc3)c2)(c2ccccc2)c2ccccc2)cc1 | 0.95% | 6.9% | 28.2% | -2.6% | 0.05% | 6.6% |
| NC(=O)c1nnc2cc(F)ccc2c1N | 4.8% | -3.45% | 1.35% | 0.4% | 1.6% | -1.6% |
| CC(C)CCC(=O)OCC(=O)c1ccc(-c2ccccc2)cc1 | 8.55% | -13.1% | 7.25% | -1.45% | 23.9% | 9.1% |
| CCCC(=O)OCc1ccc(Cl)cc1Cl | 31.6% | 13.3% | 14.8% | 7.75% | 0% | 13.9% |
| Cn1c(N)c(-n2[nH]c(=O)n(-c3ccccc3)c2=O)c(=O)n(C)c1=O | -20.6% | 15.3% | -3.25% | -14.8% | 14.6% | 18.1% |
| COc1ccc(-c2cn3c(nc4ccccc43)c(C)n2)cc1 | -4.8% | -3.15% | 16.6% | -17.9% | 21% | -11.3% |
| COC(=O)C(=O)C(C(=O)C(=O)Nc1ccc([N+](=O)[O-])cc1)c1nc2ccccc2[nH]c1=O (stereo not given) | 10.1% | -5.95% | 19.5% | 15.4% | 11.7% | 29.5% |
| S=C(NNC(=S)Nc1ccccc1)Nc1ccccc1 | -16.9% | 1.7% | 6.9% | -1.15% | -5.4% | -2.2% |
| Cn1c(=O)c2[nH]c(SC3CCCCC3)nc2n(C)c1=O | 19.2% | 11.4% | 18.6% | 11.3% | 35.8% | 8.9% |
| COC(=O)C1=C(C(=O)OC)N(C(C)C)[C@H]2C(C(=O)OC)=C(C(=O)OC)N(C(C)C)[C@@H]12 | 0.2% | -9.75% | -19.4% | 5.75% | -34.8% | 13.3% |
| CN(C(=O)Sc1ccc([N+](=O)[O-])cc1)c1ccc([N+](=O)[O-])cc1 | 1.3% | 15.2% | 9.8% | 4.05% | 31.4% | 21.3% |
| CC(C)(C)OC1COCCO1 (stereo not given) | 12.1% | -5.35% | 8.35% | 1.3% | 8% | 13.8% |
| CCc1nnc(CC)n1NCCCC(=O)O | 26.3% | 24.2% | 20.8% | 18.2% | 24.9% | 15.7% |

| Structure (SMILES) | growth inhibition [1] | growth inhibition [2] | growth inhibition [3] | growth inhibition [4] | growth inhibition [5] | growth inhibition [6] |
| --- | --- | --- | --- | --- | --- | --- |
| Cc1ccc(NC(=O)C(Br)C(Br)c2ccccc2)cc1Cl (stereo not given) | 94.2% (active) | 95.8% (active) | 96.6% (active) | 95.2% (active) | 94.7% (active) | 95.8% (active) |
| O=C(OCC1CCCO1)c1ccccc1 (stereo not given) | 8.4% | 13.2% | -15.3% | -18.4% | -8.75% | -11% |
| CCc1cc(C)cc(CC)c1N | 5.45% | -14.2% | -8.55% | -24.6% | 20.9% | 3.8% |
| Cc1ccc(C(=O)CC2=NC3NN(c4ccccc4)C(=O)C3=C2CC(=O)c2ccc(C)cc2)cc1 (stereo not given) | 38% | 2.4% | 4.55% | -13.1% | -9.05% | 45.3% |
| CCCCOC(=O)/C(=C\c1ccc(OC(C)=O)c(OC)c1)NC(=O)c1ccccc1 | 4.7% | 7.6% | -1.5% | -10.3% | 14.9% | -6.35% |
| O=C(N/N=C\c1ccc(Cl)cc1Cl)c1ccc(F)cc1 | -10.5% | -10.8% | -7.75% | 0.3% | -1.15% | -4.1% |
| Cn1c(=O)c2[nH]c(CSc3ccccc3)nc2n(C)c1=O | 9% | -5.15% | 6.2% | -2.1% | 21.8% | -14.8% |
| N[C@H](C(=O)O)[C@H]1ON=C(Cl)[C@@H]1O | 7.4% | 4.55% | 7.25% | 16.6% | 11.3% | -2.15% |
| C=C1CC(C)(C)CN(Cc2ccc([N+](=O)[O-])cc2)C(C(=O)OC)=C1C(=O)OC | 20.4% | -2.55% | 24.4% | 16.8% | -13.8% | 13.2% |
| CN(C(=O)c1ccc(C(=N)N)cc1)c1ccccc1 | -8.3% | -7.3% | -5.1% | -12.8% | -0.05% | -8.95% |
| CCCCCCCCSC1=NS(=O)(=O)c2ccccc21 | 64% | 28.6% | 44.5% | 31.1% | 49.2% | 31.1% |
| N#CNC(N)=Nc1ccc(Cl)cc1 | 5.35% | 7.5% | -27.9% | 19.6% | -19.6% | -17.4% |
| Clc1ccc(N=Cc2ccccc2Cl)cc1 | 34.8% | 16.1% | 25.2% | -13.7% | 42% | 19.7% |
| CCCC1([N+](=O)[O-])CCC(C)(O)C(/C(C)=N\O)C1 (stereo not given) | 7.05% | -9.5% | 25.5% | -0.15% | 26.1% | 40.2% |
| CC(=O)OCC(CBr)(CBr)COC(C)=O | 8.85% | -41.4% | -6.05% | -102% | -20.8% | 23.1% |
| O=C(O)Cn1cnc2c(=O)[nH]c(Nc3ccccc3)nc21 | 24.4% | 9.1% | 34.9% | 5.35% | 15.5% | -17.1% |
| Cc1cn(C(=O)NC23CC4CC(CC(C4)C2)C3)c(=O)[nH]c1=O | 14.8% | 1.6% | 11.1% | 9.65% | 10.9% | 82.2% (active) |
| CCCCNC(=O)OCc1cnc(C)n1Cc1ccccc1 | 2.8% | -0.3% | 6% | 4.95% | 4.1% | 10.2% |
| CCCOC(=O)/C=C/c1ccc(OC)cc1 | -10.7% | -18.9% | -16.1% | -12.2% | -14.4% | -27.4% |
| CC1(C)C(=NNc2ccccc2)C(C)(C)C1=NNc1ccccc1 | 14.8% | 63% | 15.5% | 79.9% (active) | 96.2% (active) | 33% |
